# In PubChem BioAssay (NCI):
# About 79,000 compounds went through this panel and 15% of them were active in at least one assay; those are over-represented in the sample as a whole. Values without a mark were called inactive. Activity calls are given as the source filed them. Cut-off read from the data, not from the text of the source: active = growth inhibition above about 70%; inactive = the rest. Starred links: 1 amine or outer side, 2 acyl side, 3 side chain; linkers in the order of their positions; H or OH if unused. Positions of bridges follow the written chain, without caps; N, C: chain ends. Non-standard residues stand in square brackets, D forms with d. Residues, ends and D or L forms follow the SMILES beside them. Chains are numbered I, II in the order given. Actinocin(9to1) = Cc1c2oc3c(C)ccc(C(=O)[*:1])c3nc-2c(C(=O)[*:2])c(N)c1=O; aThr = C[C@H](O)[C@H](N)C(=O)O; NMeV = CN[C@H](C(=O)O)C(C)C; Sar = CNCC(=O)O
# Tests used:
# [1] = NCI Yeast Anticancer Drug Screen. Data for the rad52 strain (AID 147);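 note: 0% = growth of vehicle-treated control cultures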; details: S. cerevisiae rad52 mutant growth inhibition, active compounds read high
# Summary of the method: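 Read-out: growth inhibition versus vehicle-treated controls. Cells were a DNA repair-deficient yeast strain treated with compounds.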
# [2] = NCI Yeast Anticancer Drug Screen. Data for the wt1 strain (AID 149);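 note: 0% = growth of vehicle-treated wt1 cultures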; details: S. cerevisiae wt1 strain (SPY 50644) growth inhibition, active compounds read high
# Summary of the method: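 Compounds are added to wt1 yeast cultures. Growth is then measured. Inhibition is expressed relative to vehicle-treated controls.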
# [3] = NCI Yeast Anticancer Drug Screen. Data for the rad50EPP+ strain (AID 151);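 note: 0% = growth of vehicle-treated control cultures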; details: S. cerevisiae rad50 mutant strain, active compounds read high
# Summary of the method: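 Growth inhibition read against vehicle controls in rad50EPP+ yeast, a strain altered in DNA damage repair, after compound exposure.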
# [4] = NCI Yeast Anticancer Drug Screen. Data for the rad50 strain (AID 155);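 note: 0% = growth of vehicle-only cultures of the same strain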; details: S. cerevisiae rad50 strain growth inhibition, active compounds read high
# Summary of the method: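 Inhibition values express reduced yeast growth in compound-treated cultures relative to vehicle-treated controls.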
# [5] = NCI Yeast Anticancer Drug Screen. Data for the mec2-1 strain (AID 157); details: S. cerevisiae mec2-1 strain, active compounds read high
# Summary of the method: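 Yeast mec2-1 mutant treated with compound. Readout: growth inhibition vs vehicle controls.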
# [6] = NCI Yeast Anticancer Drug Screen. Data for the rad14 strain (AID 159);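 note: 0% = growth of vehicle-treated control cultures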; details: S. cerevisiae rad14 strain growth inhibition, active compounds read high
# Summary of the method: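 A mutant yeast strain defective in DNA damage repair is treated with compound; inhibition of its growth is scored against untreated, vehicle-exposed cultures.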
# [7] = NCI Yeast Anticancer Drug Screen. Data for the sgs1 mgt1 strain (AID 161);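 note: 0% = growth of cultures given vehicle only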; details: S. cerevisiae sgs1 mgt1 strain, active compounds read high
# Summary of the method: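 Inhibition of yeast growth, normalised to vehicle-treated controls, is reported for a strain bearing genetic alterations in DNA damage repair.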
# [8] = NCI Yeast Anticancer Drug Screen. Data for the cln2 rad14 strain (AID 165);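 note: 0% = growth equal to vehicle treated cultures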; details: S. cerevisiae cln2 rad14 strain, active compounds read high
# Summary of the method: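 cln2 rad14 yeast strain; compound exposure; growth inhibition read vs vehicle controls.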
# [9] = NCI Yeast Anticancer Drug Screen. Data for the bub3 strain (AID 167); details: S. cerevisiae bub3 mutant strain, active compounds read high
# Summary of the method: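 Steps: expose the mutant yeast strain to compound; grow alongside vehicle-treated cultures; measure growth; express inhibition against the vehicle cultures.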
# [10] = NCI Yeast Anticancer Drug Screen. Data for the wt2 strain (AID 169);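 note: 0% = growth of vehicle-treated yeast cultures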; details: S. cerevisiae wt2 strain growth inhibition, active compounds read high
# Summary of the method: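 Read-out: growth inhibition versus vehicle-treated control cultures after compound exposure of the yeast strain.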
# [11] = NCI Yeast Anticancer Drug Screen. Data for the mlh1 strain (AID 171);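 note: 0% = growth of vehicle-treated control cultures of the same strain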; details: S. cerevisiae mlh1 strain growth inhibition, active compounds read high
# Summary of the method: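 Read-out: growth inhibition versus vehicle controls. Strain: engineered yeast with a defined DNA repair or cell cycle defect, compound-treated.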
# [12] = NCI Yeast Anticancer Drug Screen. Data for the sgs1 strain (AID 173);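 note: 0% = growth of vehicle-only control cultures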; details: S. cerevisiae sgs1 mutant, active compounds read high
# Summary of the method: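 Read-out: yeast growth inhibition relative to vehicle controls, following compound exposure of a strain with a defined DNA repair/cell cycle alteration.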
# [13] = NCI Yeast Anticancer Drug Screen. Data for the mlh1 rad18 strain (AID 175); details: S. cerevisiae mlh1 rad18 strain growth inhibition, active compounds read high
# Summary of the method: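 Yeast w/ defined DNA-repair lesions; compound exposure; growth vs vehicle controls → % inhibition.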
# [14] = NCI Yeast Anticancer Drug Screen. Data for the rad18 strain (AID 177); details: S. cerevisiae rad18 mutant growth inhibition, active compounds read high
# Summary of the method: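 Readout: growth inhibition vs vehicle controls. Cells: genetically altered yeast strain, DNA repair defect.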
# [15] = NCI Yeast Anticancer Drug Screen. Data for the CLN2oe strain (AID 163);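 note: 0% = growth of vehicle-only control cultures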; details: S. cerevisiae CLN2oe strain, active compounds read high
# Summary of the method: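 Read-out: yeast growth inhibition, expressed relative to vehicle-only controls. The strain bears an engineered cell-cycle alteration.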
# [16] = at 5.0 µM (retest, dose inferred, filed as 0.5)
# [17] = at 50.0 µM (retest, dose inferred, filed as 5.0)
smiles,measurement,setting,value
"Cc1c2oc3c(C)ccc(C(=O)N[C@@H]4C(=O)N[C@H](C(C)C)C(=O)N5CCC[C@H]5C(=O)N(C)CC(=O)N(C)[C@@H](C(C)C)C(=O)O[C@H]4C)c3nc-2c(C(=O)N[C@@H]2C(=O)N[C@H](C(C)C)C(=O)N3CCC[C@H]3C(=O)N(C)CC(=O)N(C)[C@@H](C(C)C)C(=O)O[C@H]2C)c(N)c1=O (I: [aThr][dV]P[Sar][NMeV] / II: [aThr][dV]P[Sar][NMeV]; ester I:1-I:C, II:1-II:C; linker I:N-II:N via Actinocin(9to1))",growth inhibition,[1]; at 1.2 µM,5%
same,growth inhibition,[1]; at 3.7 µM,38%
same,growth inhibition,[1]; at 11.0 µM,85% (active)
same,growth inhibition,[1]; at 33.0 µM,96% (active)
same,growth inhibition,[1]; at 100.0 µM,98% (active)
same,growth inhibition,[2]; at 1.2 µM,0%
same,growth inhibition,[2]; at 3.7 µM,19%
same,growth inhibition,[2]; at 11.0 µM,58%
same,growth inhibition,[2]; at 33.0 µM,95% (active)
same,growth inhibition,[2]; at 100.0 µM,95% (active)
same,growth inhibition,[3]; at 1.2 µM,2%
same,growth inhibition,[3]; at 3.7 µM,53%
same,growth inhibition,[3]; at 11.0 µM,94% (active)
same,growth inhibition,[3]; at 33.0 µM,97% (active)
same,growth inhibition,[3]; at 100.0 µM,99% (active)
same,growth inhibition,[4]; at 1.2 µM,9%
same,growth inhibition,[4]; at 3.7 µM,59%
same,growth inhibition,[4]; [16],65%
same,growth inhibition,[4]; at 11.0 µM,92% (active)
same,growth inhibition,[4]; at 33.0 µM,98% (active)
same,growth inhibition,[4]; [17],98% (active)
same,growth inhibition,[4]; at 50.0 µM,91.2% (active)
same,growth inhibition,[4]; at 100.0 µM,99% (active)
same,growth inhibition,[5]; at 1.2 µM,1%
same,growth inhibition,[5]; at 3.7 µM,29%
same,growth inhibition,[5]; [16],53%
same,growth inhibition,[5]; at 11.0 µM,84% (active)
same,growth inhibition,[5]; at 33.0 µM,97% (active)
same,growth inhibition,[5]; [17],99% (active)
same,growth inhibition,[5]; at 50.0 µM,93% (active)
same,growth inhibition,[5]; at 100.0 µM,98% (active)
same,growth inhibition,[6]; at 1.2 µM,3%
same,growth inhibition,[6]; at 3.7 µM,32%
same,growth inhibition,[6]; at 11.0 µM,75% (active)
same,growth inhibition,[6]; at 33.0 µM,97% (active)
same,growth inhibition,[6]; at 100.0 µM,98% (active)
same,growth inhibition,[7]; [16],24%
same,growth inhibition,[7]; [17],97% (active)
same,growth inhibition,[7]; at 50.0 µM,92.5% (active)
same,growth inhibition,[8]; [16],34%
same,growth inhibition,[8]; [17],92% (active)
same,growth inhibition,[8]; at 50.0 µM,89.3% (active)
same,growth inhibition,[9]; at 1.2 µM,3%
same,growth inhibition,[9]; at 3.7 µM,28%
same,growth inhibition,[9]; [16],24%
same,growth inhibition,[9]; at 11.0 µM,90% (active)
same,growth inhibition,[9]; at 33.0 µM,96% (active)
same,growth inhibition,[9]; [17],96% (active)
same,growth inhibition,[9]; at 50.0 µM,92% (active)
same,growth inhibition,[9]; at 100.0 µM,98% (active)
same,growth inhibition,[10]; at 1.2 µM,0%
same,growth inhibition,[10]; at 3.7 µM,26%
same,growth inhibition,[10]; at 11.0 µM,91% (active)
same,growth inhibition,[10]; at 33.0 µM,98% (active)
same,growth inhibition,[10]; at 100.0 µM,99% (active)
same,growth inhibition,[11]; at 1.2 µM,2%
same,growth inhibition,[11]; at 3.7 µM,28%
same,growth inhibition,[11]; at 11.0 µM,94% (active)
same,growth inhibition,[11]; at 33.0 µM,98% (active)
same,growth inhibition,[11]; at 100.0 µM,99% (active)
same,growth inhibition,[12]; at 1.2 µM,3%
same,growth inhibition,[12]; at 3.7 µM,30%
same,growth inhibition,[12]; at 11.0 µM,91% (active)
same,growth inhibition,[12]; at 33.0 µM,97% (active)
same,growth inhibition,[12]; at 100.0 µM,99% (active)
same,growth inhibition,[13]; [16],61%
same,growth inhibition,[13]; [17],98% (active)
same,growth inhibition,[13]; at 50.0 µM,90.5% (active)
same,growth inhibition,[14]; at 1.2 µM,-2%
same,growth inhibition,[14]; at 3.7 µM,18%
same,growth inhibition,[14]; at 11.0 µM,92% (active)
same,growth inhibition,[14]; at 33.0 µM,96% (active)
same,growth inhibition,[14]; at 100.0 µM,98% (active)
Clc1ccc(C(c2ccc(Cl)cc2)N2CCNCC2)cc1,growth inhibition,[1]; at 1.2 µM,2%
same,growth inhibition,[1]; at 3.7 µM,-3%
same,growth inhibition,[1]; at 11.0 µM,-1%
same,growth inhibition,[1]; at 33.0 µM,46%
same,growth inhibition,[1]; at 100.0 µM,98% (active)
same,growth inhibition,[2]; at 1.2 µM,5%
same,growth inhibition,[2]; at 3.7 µM,6%
same,growth inhibition,[2]; at 11.0 µM,3%
same,growth inhibition,[2]; at 33.0 µM,29%
same,growth inhibition,[2]; at 100.0 µM,98% (active)
same,growth inhibition,[3]; at 1.2 µM,1%
same,growth inhibition,[3]; at 3.7 µM,5%
same,growth inhibition,[3]; at 11.0 µM,5%
same,growth inhibition,[3]; at 33.0 µM,3%
same,growth inhibition,[3]; at 100.0 µM,-1%
same,growth inhibition,[5]; at 1.2 µM,-19%
same,growth inhibition,[5]; at 3.7 µM,-19%
same,growth inhibition,[5]; [16],70% (active)
same,growth inhibition,[5]; at 11.0 µM,-10%
same,growth inhibition,[5]; at 33.0 µM,49%
same,growth inhibition,[5]; [17],96% (active)
same,growth inhibition,[5]; at 50.0 µM,93% (active)
same,growth inhibition,[5]; at 100.0 µM,98% (active)
same,growth inhibition,[6]; at 1.2 µM,-36%
same,growth inhibition,[6]; at 3.7 µM,-30%
same,growth inhibition,[6]; at 11.0 µM,-41%
same,growth inhibition,[6]; at 33.0 µM,71% (active)
same,growth inhibition,[6]; at 100.0 µM,98% (active)
same,growth inhibition,[7]; [16],-35%
same,growth inhibition,[7]; [17],98% (active)
same,growth inhibition,[15]; at 1.2 µM,-1%
same,growth inhibition,[15]; at 3.7 µM,-2%
same,growth inhibition,[15]; at 11.0 µM,1%
same,growth inhibition,[15]; at 33.0 µM,18%
same,growth inhibition,[15]; at 100.0 µM,92% (active)
same,growth inhibition,[8]; [16],61%
same,growth inhibition,[8]; [17],88% (active)
same,growth inhibition,[9]; at 1.2 µM,1%
same,growth inhibition,[9]; at 3.7 µM,3%
same,growth inhibition,[9]; [16],12%
same,growth inhibition,[9]; at 11.0 µM,12%
same,growth inhibition,[9]; at 33.0 µM,71% (active)
same,growth inhibition,[9]; [17],96% (active)
same,growth inhibition,[9]; at 100.0 µM,94% (active)
same,growth inhibition,[10]; at 1.2 µM,-3%
same,growth inhibition,[10]; at 3.7 µM,-2%
same,growth inhibition,[10]; at 11.0 µM,-81%
same,growth inhibition,[10]; at 33.0 µM,46%
same,growth inhibition,[10]; at 100.0 µM,99% (active)
same,growth inhibition,[11]; at 1.2 µM,-35%
same,growth inhibition,[11]; at 3.7 µM,-34%
same,growth inhibition,[11]; at 11.0 µM,-34%
same,growth inhibition,[11]; at 33.0 µM,49%
same,growth inhibition,[11]; at 100.0 µM,98% (active)
same,growth inhibition,[12]; at 1.2 µM,-26%
same,growth inhibition,[12]; at 3.7 µM,-33%
same,growth inhibition,[12]; at 11.0 µM,-34%
same,growth inhibition,[12]; at 33.0 µM,41%
same,growth inhibition,[12]; at 100.0 µM,98% (active)
same,growth inhibition,[13]; [16],45%
same,growth inhibition,[13]; [17],96% (active)
same,growth inhibition,[13]; at 50.0 µM,92.3% (active)
same,growth inhibition,[14]; at 1.2 µM,3%
same,growth inhibition,[14]; at 3.7 µM,-7%
same,growth inhibition,[14]; at 11.0 µM,4%
same,growth inhibition,[14]; at 33.0 µM,65%
same,growth inhibition,[14]; at 100.0 µM,98% (active)
